Reference: ChEMBL document CHEMBL1961873, “Compounds: GSK PKIS; Assays: Nanosyn kinase panel” (2012)

How the values were obtained:
[1] = molecular target: Sphingosine kinase 1 (Homo sapiens) (UniProt Q9NYA1); settings: at 1 µM;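 further: mean SPHK1 inhibition value reported from the GSK PKIS kinase panel screen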
[2] = molecular target: T1, Sphingosine kinase 2 (Homo sapiens) (UniProt Q9NRA0); settings: at 0.1 µM
T1 sequence (whole entry): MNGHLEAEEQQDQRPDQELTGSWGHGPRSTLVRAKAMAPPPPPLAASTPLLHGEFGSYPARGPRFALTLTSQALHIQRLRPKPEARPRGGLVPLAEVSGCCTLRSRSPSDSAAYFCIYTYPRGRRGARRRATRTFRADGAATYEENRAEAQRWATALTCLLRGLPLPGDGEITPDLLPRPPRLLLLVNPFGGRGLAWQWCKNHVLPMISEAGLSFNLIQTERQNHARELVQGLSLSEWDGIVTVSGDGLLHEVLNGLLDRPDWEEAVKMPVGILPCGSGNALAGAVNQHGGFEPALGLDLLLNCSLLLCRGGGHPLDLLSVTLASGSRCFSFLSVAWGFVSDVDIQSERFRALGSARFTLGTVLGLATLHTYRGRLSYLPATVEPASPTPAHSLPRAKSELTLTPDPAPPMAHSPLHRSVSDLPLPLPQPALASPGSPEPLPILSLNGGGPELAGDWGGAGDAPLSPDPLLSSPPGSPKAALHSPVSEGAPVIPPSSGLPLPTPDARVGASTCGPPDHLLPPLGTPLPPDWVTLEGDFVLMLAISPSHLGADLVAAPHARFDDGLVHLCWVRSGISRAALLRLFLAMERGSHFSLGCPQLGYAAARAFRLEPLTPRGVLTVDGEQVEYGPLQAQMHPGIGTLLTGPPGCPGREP

[3] = molecular target: T1, Sphingosine kinase 2 (Homo sapiens); settings: at 1 µM
[4] = molecular target: Casein kinase II subunit alpha (Homo sapiens) (UniProt P68400); settings: at 0.1 µM
Casein kinase II subunit alpha (Homo sapiens), sequence (P68400 whole entry, looked up): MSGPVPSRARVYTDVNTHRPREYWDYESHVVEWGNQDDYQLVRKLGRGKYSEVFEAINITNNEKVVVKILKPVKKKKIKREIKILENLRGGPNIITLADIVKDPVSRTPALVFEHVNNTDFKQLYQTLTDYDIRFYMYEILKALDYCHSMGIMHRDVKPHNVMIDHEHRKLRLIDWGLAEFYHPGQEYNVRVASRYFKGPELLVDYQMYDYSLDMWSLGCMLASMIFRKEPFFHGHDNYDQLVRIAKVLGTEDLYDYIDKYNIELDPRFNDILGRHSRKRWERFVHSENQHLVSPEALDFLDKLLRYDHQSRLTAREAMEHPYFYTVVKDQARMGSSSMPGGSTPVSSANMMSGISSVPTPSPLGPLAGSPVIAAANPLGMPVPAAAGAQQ

[5] = molecular target: Casein kinase II subunit alpha (Homo sapiens) (UniProt P68400); settings: at 1 µM
[6] = molecular target: T2, Inhibitor of nuclear factor kappa-B kinase subunit alpha (Homo sapiens) (UniProt O15111); settings: at 0.1 µM
T2 sequence (whole entry): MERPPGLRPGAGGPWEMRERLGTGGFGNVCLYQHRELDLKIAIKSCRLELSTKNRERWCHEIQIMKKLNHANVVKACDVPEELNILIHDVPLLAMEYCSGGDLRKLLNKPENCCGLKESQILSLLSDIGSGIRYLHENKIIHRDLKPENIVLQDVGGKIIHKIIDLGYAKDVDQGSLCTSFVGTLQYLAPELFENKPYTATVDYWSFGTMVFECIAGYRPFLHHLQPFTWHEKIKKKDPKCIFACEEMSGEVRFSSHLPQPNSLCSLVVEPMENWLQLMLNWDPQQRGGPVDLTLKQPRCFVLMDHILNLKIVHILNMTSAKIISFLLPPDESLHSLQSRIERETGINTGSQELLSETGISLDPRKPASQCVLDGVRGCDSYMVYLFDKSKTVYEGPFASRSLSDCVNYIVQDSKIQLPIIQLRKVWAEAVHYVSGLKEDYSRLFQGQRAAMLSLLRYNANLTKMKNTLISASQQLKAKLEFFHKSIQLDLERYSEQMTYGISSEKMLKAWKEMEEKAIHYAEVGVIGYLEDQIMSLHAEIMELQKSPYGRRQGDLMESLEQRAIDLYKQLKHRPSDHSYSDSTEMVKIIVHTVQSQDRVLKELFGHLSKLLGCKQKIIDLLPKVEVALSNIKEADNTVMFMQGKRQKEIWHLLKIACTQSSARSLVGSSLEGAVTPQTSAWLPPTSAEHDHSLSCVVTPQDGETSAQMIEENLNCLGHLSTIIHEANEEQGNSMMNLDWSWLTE

[7] = molecular target: T2, Inhibitor of nuclear factor kappa-B kinase subunit alpha (Homo sapiens); settings: at 1 µM
[8] = molecular target: T3, Inhibitor of nuclear factor kappa-B kinase subunit beta (Homo sapiens) (UniProt O14920); settings: at 0.1 µM
T3 sequence (whole entry): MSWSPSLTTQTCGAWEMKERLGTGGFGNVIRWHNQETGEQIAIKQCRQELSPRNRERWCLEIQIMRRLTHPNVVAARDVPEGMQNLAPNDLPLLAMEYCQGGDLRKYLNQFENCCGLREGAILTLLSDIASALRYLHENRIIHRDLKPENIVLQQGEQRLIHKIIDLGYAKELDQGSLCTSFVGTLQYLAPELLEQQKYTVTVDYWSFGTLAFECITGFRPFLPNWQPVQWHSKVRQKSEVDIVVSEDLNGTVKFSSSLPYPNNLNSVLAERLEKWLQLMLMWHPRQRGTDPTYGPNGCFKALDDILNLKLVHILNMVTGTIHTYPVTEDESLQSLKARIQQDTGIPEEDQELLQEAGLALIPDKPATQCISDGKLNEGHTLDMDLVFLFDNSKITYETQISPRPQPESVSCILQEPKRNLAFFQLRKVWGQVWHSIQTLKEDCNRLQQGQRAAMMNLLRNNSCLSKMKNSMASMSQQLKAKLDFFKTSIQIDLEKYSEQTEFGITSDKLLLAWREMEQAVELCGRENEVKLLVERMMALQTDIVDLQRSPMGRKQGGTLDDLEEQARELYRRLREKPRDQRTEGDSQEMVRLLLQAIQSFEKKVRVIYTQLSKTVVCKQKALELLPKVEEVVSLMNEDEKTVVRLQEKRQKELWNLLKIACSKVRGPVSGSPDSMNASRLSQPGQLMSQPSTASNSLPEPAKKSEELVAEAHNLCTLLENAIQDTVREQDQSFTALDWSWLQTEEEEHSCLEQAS

[9] = molecular target: T3, Inhibitor of nuclear factor kappa-B kinase subunit beta (Homo sapiens); settings: at 1 µM
[10] = molecular target: T4, Inhibitor of nuclear factor kappa-B kinase subunit epsilon (Homo sapiens) (UniProt Q14164); settings: at 0.1 µM
T4 sequence (whole entry): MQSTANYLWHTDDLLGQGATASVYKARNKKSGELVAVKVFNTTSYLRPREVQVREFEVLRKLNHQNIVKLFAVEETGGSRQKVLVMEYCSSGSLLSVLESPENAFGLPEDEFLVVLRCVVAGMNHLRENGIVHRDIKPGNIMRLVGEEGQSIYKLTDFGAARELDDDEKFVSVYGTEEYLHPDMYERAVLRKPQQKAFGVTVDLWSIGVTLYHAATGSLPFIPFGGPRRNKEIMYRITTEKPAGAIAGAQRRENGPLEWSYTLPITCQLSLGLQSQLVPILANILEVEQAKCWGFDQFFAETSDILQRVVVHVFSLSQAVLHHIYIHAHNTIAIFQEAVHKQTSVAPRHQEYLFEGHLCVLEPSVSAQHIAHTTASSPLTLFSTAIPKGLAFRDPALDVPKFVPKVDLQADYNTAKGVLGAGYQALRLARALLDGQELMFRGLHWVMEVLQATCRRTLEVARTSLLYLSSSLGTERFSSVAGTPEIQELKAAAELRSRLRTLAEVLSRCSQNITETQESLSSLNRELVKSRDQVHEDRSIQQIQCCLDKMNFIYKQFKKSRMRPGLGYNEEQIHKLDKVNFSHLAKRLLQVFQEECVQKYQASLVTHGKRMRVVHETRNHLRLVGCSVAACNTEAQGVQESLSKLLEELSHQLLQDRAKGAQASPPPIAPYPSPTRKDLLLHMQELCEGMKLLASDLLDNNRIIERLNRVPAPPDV

[11] = molecular target: T4, Inhibitor of nuclear factor kappa-B kinase subunit epsilon (Homo sapiens); settings: at 1 µM
[12] = molecular target: T5, Serine/threonine-protein kinase Nek1 (Homo sapiens) (UniProt Q96PY6); settings: at 0.1 µM
T5 sequence (whole entry): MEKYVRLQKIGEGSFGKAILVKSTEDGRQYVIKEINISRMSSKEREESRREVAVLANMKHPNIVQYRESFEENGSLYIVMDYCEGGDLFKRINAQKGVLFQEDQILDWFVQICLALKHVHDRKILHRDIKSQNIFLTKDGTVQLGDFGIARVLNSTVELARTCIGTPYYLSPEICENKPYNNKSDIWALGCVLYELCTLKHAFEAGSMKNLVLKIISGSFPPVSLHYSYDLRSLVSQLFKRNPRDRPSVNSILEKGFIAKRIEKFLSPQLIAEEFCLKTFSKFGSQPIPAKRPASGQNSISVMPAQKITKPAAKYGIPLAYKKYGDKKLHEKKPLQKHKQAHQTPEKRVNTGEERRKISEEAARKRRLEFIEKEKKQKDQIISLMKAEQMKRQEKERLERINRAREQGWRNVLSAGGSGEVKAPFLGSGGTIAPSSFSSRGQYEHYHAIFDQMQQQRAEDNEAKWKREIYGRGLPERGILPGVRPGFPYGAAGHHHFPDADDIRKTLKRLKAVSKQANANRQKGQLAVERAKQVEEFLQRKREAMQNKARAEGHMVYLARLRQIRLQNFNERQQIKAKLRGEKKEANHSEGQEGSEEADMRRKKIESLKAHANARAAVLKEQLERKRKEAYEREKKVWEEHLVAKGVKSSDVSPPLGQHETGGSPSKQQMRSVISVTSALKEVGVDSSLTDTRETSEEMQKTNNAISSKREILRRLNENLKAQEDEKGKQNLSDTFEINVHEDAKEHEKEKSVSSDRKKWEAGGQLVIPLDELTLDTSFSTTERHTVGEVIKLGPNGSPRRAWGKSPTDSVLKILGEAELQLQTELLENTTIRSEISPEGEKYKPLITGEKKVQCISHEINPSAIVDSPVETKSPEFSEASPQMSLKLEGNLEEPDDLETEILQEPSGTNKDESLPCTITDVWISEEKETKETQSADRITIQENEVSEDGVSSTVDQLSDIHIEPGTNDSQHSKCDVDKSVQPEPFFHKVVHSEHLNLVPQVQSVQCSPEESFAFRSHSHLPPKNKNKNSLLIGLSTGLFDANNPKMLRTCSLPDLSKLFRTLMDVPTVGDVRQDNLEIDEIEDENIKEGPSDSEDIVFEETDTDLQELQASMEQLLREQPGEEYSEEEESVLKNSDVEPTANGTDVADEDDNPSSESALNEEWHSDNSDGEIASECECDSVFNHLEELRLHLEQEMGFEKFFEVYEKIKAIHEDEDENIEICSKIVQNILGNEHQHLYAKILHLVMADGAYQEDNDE

[13] = molecular target: T5, Serine/threonine-protein kinase Nek1 (Homo sapiens); settings: at 1 µM
[14] = molecular target: T6, Serine/threonine-protein kinase Nek2 (Homo sapiens) (UniProt P51955); settings: at 0.1 µM
T6 sequence (whole entry): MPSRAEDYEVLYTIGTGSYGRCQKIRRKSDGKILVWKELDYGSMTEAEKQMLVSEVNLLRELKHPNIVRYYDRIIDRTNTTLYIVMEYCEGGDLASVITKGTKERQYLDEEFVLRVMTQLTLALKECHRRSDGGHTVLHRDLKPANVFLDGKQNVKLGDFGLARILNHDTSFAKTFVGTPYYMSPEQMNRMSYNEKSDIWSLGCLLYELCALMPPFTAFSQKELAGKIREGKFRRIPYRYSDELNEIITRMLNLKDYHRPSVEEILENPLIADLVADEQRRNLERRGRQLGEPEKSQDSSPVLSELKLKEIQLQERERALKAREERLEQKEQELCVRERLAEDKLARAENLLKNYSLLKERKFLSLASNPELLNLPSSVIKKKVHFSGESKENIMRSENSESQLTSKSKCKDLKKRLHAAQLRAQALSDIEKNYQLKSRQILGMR

[15] = molecular target: T6, Serine/threonine-protein kinase Nek2 (Homo sapiens); settings: at 1 µM
[16] = molecular target: Serine/threonine-protein kinase Nek6 (Homo sapiens) (UniProt Q9HC98); settings: at 0.1 µM
Serine/threonine-protein kinase Nek6 (Homo sapiens), sequence (Q9HC98 whole entry): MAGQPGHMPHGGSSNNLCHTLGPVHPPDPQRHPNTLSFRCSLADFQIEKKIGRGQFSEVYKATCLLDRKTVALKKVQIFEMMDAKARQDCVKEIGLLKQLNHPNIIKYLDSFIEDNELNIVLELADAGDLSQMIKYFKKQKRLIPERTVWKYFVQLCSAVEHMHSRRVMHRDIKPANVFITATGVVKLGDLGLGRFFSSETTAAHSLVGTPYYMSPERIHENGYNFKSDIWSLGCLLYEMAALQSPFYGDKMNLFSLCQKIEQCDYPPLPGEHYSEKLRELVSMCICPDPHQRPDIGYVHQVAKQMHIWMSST

[17] = molecular target: Serine/threonine-protein kinase Nek6 (Homo sapiens) (UniProt Q9HC98); settings: at 1 µM
[18] = molecular target: Serine/threonine-protein kinase Nek7 (Homo sapiens) (UniProt Q8TDX7); settings: at 0.1 µM
Serine/threonine-protein kinase Nek7 (Homo sapiens), sequence (Q8TDX7 whole entry, looked up): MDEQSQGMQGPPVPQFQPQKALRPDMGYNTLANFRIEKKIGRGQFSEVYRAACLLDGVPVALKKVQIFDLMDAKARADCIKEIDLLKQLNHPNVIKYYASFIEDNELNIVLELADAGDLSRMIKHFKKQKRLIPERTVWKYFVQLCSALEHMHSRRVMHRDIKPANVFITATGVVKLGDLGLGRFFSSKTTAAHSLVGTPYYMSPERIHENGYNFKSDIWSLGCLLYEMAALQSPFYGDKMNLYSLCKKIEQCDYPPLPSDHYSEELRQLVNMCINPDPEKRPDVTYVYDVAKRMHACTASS

[19] = molecular target: Serine/threonine-protein kinase Nek7 (Homo sapiens) (UniProt Q8TDX7); settings: at 1 µM
[20] = molecular target: T7, Serine/threonine-protein kinase Nek9 (Homo sapiens) (UniProt Q8TD19); settings: at 0.1 µM;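 further: reported value is the mean percent inhibition of NEK9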
T7 sequence (whole entry): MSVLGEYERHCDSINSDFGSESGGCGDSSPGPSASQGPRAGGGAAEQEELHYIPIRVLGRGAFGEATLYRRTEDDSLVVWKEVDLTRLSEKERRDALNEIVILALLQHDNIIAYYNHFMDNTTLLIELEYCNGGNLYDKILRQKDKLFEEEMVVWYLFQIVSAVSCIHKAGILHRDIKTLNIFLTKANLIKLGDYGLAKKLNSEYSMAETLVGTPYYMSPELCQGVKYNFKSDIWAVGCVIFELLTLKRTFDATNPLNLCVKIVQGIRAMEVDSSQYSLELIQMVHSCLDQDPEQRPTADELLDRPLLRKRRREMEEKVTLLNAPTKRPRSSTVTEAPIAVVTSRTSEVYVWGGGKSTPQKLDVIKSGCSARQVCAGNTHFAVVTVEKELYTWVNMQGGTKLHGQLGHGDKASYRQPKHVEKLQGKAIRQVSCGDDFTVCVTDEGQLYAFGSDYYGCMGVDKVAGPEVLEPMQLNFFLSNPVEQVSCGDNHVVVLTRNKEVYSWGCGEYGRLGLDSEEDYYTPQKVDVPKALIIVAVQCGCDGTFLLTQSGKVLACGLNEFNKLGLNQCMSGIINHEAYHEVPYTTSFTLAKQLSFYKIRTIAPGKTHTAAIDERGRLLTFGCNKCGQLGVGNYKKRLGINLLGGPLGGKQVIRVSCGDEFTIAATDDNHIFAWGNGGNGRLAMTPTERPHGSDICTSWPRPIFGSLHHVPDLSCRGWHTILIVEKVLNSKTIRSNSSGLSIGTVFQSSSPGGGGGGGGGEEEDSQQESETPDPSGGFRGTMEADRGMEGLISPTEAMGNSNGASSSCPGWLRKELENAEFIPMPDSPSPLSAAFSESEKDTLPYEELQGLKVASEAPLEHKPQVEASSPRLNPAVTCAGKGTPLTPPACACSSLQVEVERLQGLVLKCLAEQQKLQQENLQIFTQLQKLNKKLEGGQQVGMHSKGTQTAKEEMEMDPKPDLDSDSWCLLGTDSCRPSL

Sphingosine kinase 1 (Homo sapiens), sequence (Q9NYA1 whole entry): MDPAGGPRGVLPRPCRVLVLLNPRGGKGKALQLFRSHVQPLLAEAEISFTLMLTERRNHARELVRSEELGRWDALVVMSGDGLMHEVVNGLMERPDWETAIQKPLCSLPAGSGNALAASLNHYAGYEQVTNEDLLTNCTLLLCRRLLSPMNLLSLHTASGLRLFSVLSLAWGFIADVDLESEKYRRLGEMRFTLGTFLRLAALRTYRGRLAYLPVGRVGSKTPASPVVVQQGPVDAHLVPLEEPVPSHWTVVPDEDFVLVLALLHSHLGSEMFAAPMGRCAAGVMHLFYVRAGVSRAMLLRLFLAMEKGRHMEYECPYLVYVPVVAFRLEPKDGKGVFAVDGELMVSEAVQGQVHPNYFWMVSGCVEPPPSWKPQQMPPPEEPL

SMILES	inhibition [1] [%]	inhibition [2] [%]	inhibition [3] [%]	inhibition [4] [%]	inhibition [5] [%]	inhibition [6] [%]	inhibition [7] [%]	inhibition [8] [%]	inhibition [9] [%]	inhibition [10] [%]	inhibition [11] [%]	inhibition [12] [%]	inhibition [13] [%]	inhibition [14] [%]	inhibition [15] [%]	inhibition [16] [%]	inhibition [17] [%]	inhibition [18] [%]	inhibition [19] [%]	inhibition [20] [%]
NC(=O)c1ccc(Oc2nccc(-c3c(-c4ccc(F)cc4)ncn3C3CCNCC3)n2)cc1	2.16	0.71	0.08	2.95	2.91	5.54	7.33	7.24	6.83	8.54	7.38	4.02	5.01	6.78	5.63	1.6	1.67	3.46	9.69	6.05
O=C(NCC1CC1)c1ccc(-c2cccc(C(=O)NC3CC3)c2)cc1	-3.07	0.02	1.28	0.31	-2.23	4.96	0.42	1.17	0.13	3.8	–	1.66	2.92	1.96	1.96	1.75	1.92	3.35	3.21	9.43
